Source: PubChem BioAssay (several laboratories)
Rows were chosen to be rich in hits. Some 1.9% of all compounds tested hit in one or more screens of this group.
LANA-H2A inh – blocks KSHV LANA binding to histone H2A/H2B. Q9QR71. cell-free LANA-H2A/H2B peptide, fluorescence polarization. inhibition, % (concentration not given with the values). 0.6% of 320,000 active. AID 2629; in the data active means inhibition mostly above about 10%, no sharp cut-off; inactive means mostly below about 6.7%
MEX-5 binding – C. elegans MEX-5 TCR-2 RNA binding activity | Q9XUB2 | MEX-5/FITC-TCR2 RNA binding, fluorescence polarization; hits give low values | activity score (negative = inhibition of binding), % at 10 µM | 0.38% of 300,000 active | AID 1832;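 active means inhibition past about -25% in most replicates, and total fluorescence under double the plate's negative control median, limit read from the data; inconclusive means replicates evenly split on the limit, or fluorescence at least double controls; inactive means too little inhibition in most replicates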
Bcl-xL primary – inhibitors of human Bcl-xL | Q07817 | GST-Bcl-xL / FITC-Bim BH3 peptide fluorescence polarization | inhibition, % at 10.9 µM | 0.7% of 320,000 active | AID 2129;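 active means inhibition above the mean of all tested compounds plus 3 SD, cutoff set per campaign, cut at about 30% in these data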;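 further: inhibitors lower millipolarization by displacing the labeled peptide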
MCL1 BIM primary – disrupts human MCL1 binding to BIM-BH3 peptide; Q07820; GST-MCL1 / FITC-Bim-BH3 fluorescence polarization; inhibition, % at 10.9 µM; 0.68% of 320,000 active;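 active means inhibition above the mean inhibition of all tested compounds plus 3 SD, set per campaign, cut at about 40% in these data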;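 further: higher means more loss of mP so more displacement of Bim peptide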
GLD-1 TGE inh – GLD-1-TGE RNA interaction inhibition (C. elegans). Q17339. purified GLD-1 + fluorescein TGE RNA, fluorescence polarization. inhibition, % at 5.96 µM. 0.44% of 320,000 active. AID 2280;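 active means percent inhibition above a per-plate cutoff, the plate mean of test compounds plus 3 SD, cut at about 30% in these data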
Target sequence (Q17339 whole entry, looked up): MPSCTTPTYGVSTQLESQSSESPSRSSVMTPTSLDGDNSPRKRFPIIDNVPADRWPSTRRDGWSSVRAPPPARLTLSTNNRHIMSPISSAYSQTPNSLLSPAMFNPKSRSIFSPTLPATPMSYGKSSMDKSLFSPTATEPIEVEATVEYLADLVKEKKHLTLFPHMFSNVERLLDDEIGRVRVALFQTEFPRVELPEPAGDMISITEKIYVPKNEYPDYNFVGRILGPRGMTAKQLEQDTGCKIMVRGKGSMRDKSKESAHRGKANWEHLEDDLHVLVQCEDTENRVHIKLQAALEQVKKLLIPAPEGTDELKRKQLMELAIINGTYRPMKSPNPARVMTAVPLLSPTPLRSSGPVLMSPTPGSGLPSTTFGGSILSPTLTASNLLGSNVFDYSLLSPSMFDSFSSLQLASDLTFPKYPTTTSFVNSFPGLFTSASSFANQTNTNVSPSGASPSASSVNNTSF
Yeast superoxide – yeast age-related superoxide inhibition as caloric restriction mimetic; S. cerevisiae aged cells, superoxide DHE fluorescence; hits give low values; superoxide response (% of plate mean), % at 10 µM; 0.18% of 330,000 active; AID 2690;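 active means superoxide response under a set limit, about three screen SD below normal, cut at about 65% in these data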;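 further: yeast aged for seven days with compound at 30 °C before DHE staining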
A number is an active result; . = inactive; ? = inconclusive; / = no result shown; + = active, no number; ! = not active in a repeat.

SMILES | LANA-H2A inh | MEX-5 binding | Bcl-xL primary | MCL1 BIM primary | GLD-1 TGE inh | Yeast superoxide
N#Cc1c(N)sc(=S)c2c1CCN(Cc1ccccc1)C2 | / | / | 144 | 174 | . | .
O=C(COC(=O)c1ccc(F)cc1F)NCc1ccc2c(c1)OCO2 | . | / | / | / | . | .
Cc1nn(CC(=O)N(CC(C)C)C2CCS(=O)(=O)C2)c(C)c1[N+](=O)[O-] (stereo unspecified) | . | / | / | / | . | .
CCCn1c(N)c(C(=O)CN2CCN(S(=O)(=O)c3cccc(Cl)c3)CC2)c(=O)[nH]c1=O | . | / | / | / | . | .
CCCSc1nnc(CNS(=O)(=O)c2ccc(C)cc2)n1C | . | . | . | . | . | .
CCN(Cc1cnn(C)c1)C(=O)C1CCC(=O)N(CCc2ccc(OC)cc2)C1 (stereo unspecified) | . | . | . | . | . | .
c1ccc(-c2nn3c(Cn4nnc5ccccc54)nnc3s2)nc1 | . | . | 38 | 48 | . | .
CCCn1c(/C=C/c2ccccc2)nc2ccccc21 | . | . | . | . | . | .
COc1ccc(/C=c2\sc3nc(=O)c(C)nn3c2=O)c(OC)c1 | . | -40 | . | . | . | .
O=C(COC(=O)COc1ccccc1[N+](=O)[O-])NC1CCCCC1 | . | / | . | . | . | .
Cc1ccc(C(=O)O)cc1[N+](=O)[O-] | . | / | . | . | . | .
COc1ccc(C2C(C#N)=C(N)OC3=C2C(=O)CC(C)(C)C3)cc1 (stereo unspecified) | . | . | 51 | . | . | .
NNc1ccc(Cl)c(C(=O)O)c1 | 63.1 | . | . | . | . | .
Cc1cc(=O)n2[nH]c(-c3ccccc3)cc2n1 | . | . | . | . | . | .
CC(=O)O[C@]1(C(C)=O)CC[C@H]2[C@@H]3C=C(Cl)C4=CC(=O)[C@@H]5C[C@@H]5[C@]4(C)[C@H]3CC[C@@]21C | 15.1! | . | . | . | . | .
C[C@@H]1NC(=O)[C@H](CCC(N)=O)NC(=O)c2cc([N+](=O)[O-])cc(I)c2NCC[C@@H](C(N)=O)NC1=O | . | / | . | . | . | .
O=C(Nc1ccon1)c1nc[nH]c1C(=O)N1CCN(c2ccccc2)CC1 | . | / | / | / | . | .
CCCCC1=CC2=CC(=O)C(C)(OC(=O)CC)C(=O)C2=CN1c1cccc(C#N)c1 (stereo unspecified) | . | . | 30.9 | . | 39.9 | .
CCn1c(SCc2nc3sc(C(=O)O)c(C)c3c(=O)[nH]2)nc2ccccc21 | . | -43 | . | . | . | .
COc1ccccc1C(=O)NC(CCSC)C(=O)NNC(=O)c1ccccc1O (stereo unspecified) | . | / | . | . | . | 64.3
O=C(Nc1ccc(Cl)cc1)Nc1cccc2nsnc12 | . | . | 47.7 | . | . | .
Cc1ccccc1OCC(=O)N/N=C/c1ccccn1 | 26.7 | . | . | . | . | .
CN(CC(=O)Nc1ccccc1Cl)C(=O)CN1C(=O)NC(c2ccccc2)(c2ccccc2)C1=O | . | / | . | . | . | .
CCN(CC)c1ccc(/C=C/c2cccc[n+]2C)c(OC)c1 | . | ? | . | . | 42 | .
COC1OC(COC(=O)c2ccccc2)C(OC(=O)c2ccccc2)C1OC(=O)c1ccccc1 (stereo unspecified) | . | . | . | . | . | .
SMILES | LANA-H2A inh | MEX-5 binding | Bcl-xL primary | MCL1 BIM primary | GLD-1 TGE inh | Yeast superoxide
O=C(N/N=C/c1cccs1)C(=O)N1CCCC1 | 14.9 | . | . | . | . | .
CCC/C(C#Cc1ccc(N(C)C)cc1)=C1/c2ccccc2C(=O)N1c1ccccc1 | . | / | / | / | 118.9 | .
N#Cc1c(Nc2ccccc2)c(/C=N/N=C/c2ccccc2)c[nH]c1=O | . | . | . | . | . | .
CC1(OC(=O)c2ccc(Cl)nc2)C(=O)C=C2C=C(c3ccsc3)OC=C2C1=O (stereo unspecified) | . | . | . | . | . | .
CN(C)c1ccc(/C=C/c2cc[n+](C)cc2)cc1 | . | . | . | . | 95 | .
CCc1ccc(N2CC(C(=O)Nc3ccc(S(=O)(=O)N4CCOCC4)cc3)CC2=O)cc1 (stereo unspecified) | . | . | . | . | . | .
CC(C)=N/N=C1\NC(=O)C(C)S1 (stereo unspecified) | . | . | . | . | . | .
CCOc1ccc(NC(=O)C(c2ccccn2)N(C(=O)CCl)c2ccc(F)cc2)cc1 (stereo unspecified) | 33.1 | . | . | . | . | .
COc1ccc(CCN2CCC(Nc3nc4ccccc4n3Cc3ccc(F)cc3)CC2)cc1 | 13.9 | . | . | . | . | .
CC(=O)N1c2ccc3ccccc3c2C2C=CCC2C1c1ccc(Br)cc1 (stereo unspecified) | . | / | 37 | . | 41 | .
Cc1cc(C(=O)NNC(=O)CCCCC(=O)NNC(=O)c2cc(C)[nH]n2)n[nH]1 | . | -37 | . | . | . | .
Cn1cnnc1SCc1ccc(C(=O)N/N=C(\CCC(=O)O)c2ccc(C(C)(C)C)cc2)cc1 | + | / | . | . | . | .
CC1(OC(=O)CCc2ccccc2)C(=O)C=C2C=C(c3ccc(C#N)cc3)N(Cc3ccccc3)C=C2C1=O (stereo unspecified) | . | . | . | . | . | .
NC(=O)CC[C@H](NC(=O)c1ccc(F)cc1)C(=O)N1CCN(Cc2ccc3c(c2)OCO3)CC1 | . | / | / | / | . | .
N#CC(C(=O)NCc1ccccc1)c1nc2ccccc2nc1N1CCCC1 (stereo unspecified) | . | -97 | . | . | . | .
O=C(COc1ccccc1Cl)N1CCN(c2ccccn2)CC1 | . | . | . | . | . | .
COc1ccc(C2SCC(=O)N2c2ccc(F)cc2)cc1 (stereo unspecified) | . | . | . | . | . | .
CC1CCN(C(=O)c2[nH]cnc2C(=O)Nc2ccc(Cl)cc2)CC1 | . | / | . | . | . | .
CC(C)NC(=O)CSc1ccccc1C(=O)N1CCN(S(=O)(=O)/C=C/c2ccccc2)CC1 | 17 | / | . | . | . | .
COc1ccc(C2=CC3=CC(=O)C(C)(O)C(=O)C3=CO2)cc1 (stereo unspecified) | . | -38 | . | . | . | .
Cc1ccc(S(=O)(=O)NC(C(=O)Oc2ccc3c(C(F)(F)F)cc(=O)oc3c2)c2ccccc2)cc1 (stereo unspecified) | . | . | 45 | 42 | 47 | .
CCCN1CCC(NC(=O)Nc2ccc(Br)cc2)CC1 | 18 | . | . | . | . | .
Oc1ccc(-c2csc(-c3c[nH]c4ccccc34)n2)c(O)c1 | . | . | . | . | . | .
CCCCCC1C(=O)C[C@@H]2CCN3C(=O)CCC[C@H]1[C@H]23 (stereo partly specified) | / | / | / | / | / | .
O=C1c2ccccc2C(=O)C2OC12 (stereo unspecified) | . | . | . | . | . | .
CC(C)C1CC(CCNCc2ccc(N(C)C)cc2)(c2ccccc2)CCO1 (stereo unspecified) | 7.2 | . | . | . | . | .
Cc1ccccc1C(=O)NNC(=O)C1CCN(C(=O)Nc2ccccc2)CC1 | . | . | . | . | . | .
COc1ccccc1C(=O)NC(CCSC)C(=O)NNC(=O)c1ccc(F)cc1 (stereo unspecified) | . | . | . | . | . | .
COc1cccc(-n2c([S-])c(C(=O)Nc3ccc(S(=O)(=O)N4CCOCC4)cc3)[n+]3cc(C(N)=O)ccc23)c1 | . | . | 36 | . | . | .
